In PubChem BioAssay (NCI):
About 83,000 compounds went through this panel and 20% of them were active in at least one assay; those are over-represented in the sample as a whole.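 Negative percent growth values reflect cell death: -40 means 40% of the cells present at the start died, and -100 means all died.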 Unmarked numbers belong to inactive results. Calls of active or inactive are those of the source. The calls were made as follows: active = growth percent below 10; inactive = the rest.

What follows are compounds tested on HL-60(TB) leukemia (assay: NCI-60 one-dose screen, 48 h (100 = growth as untreated, 0 = no growth, -100 = all killed)). Details: 10 µM unless noted.

SMILES | growth
COc1ccc(/C=C2\Oc3cc(OCCCN4CCCCC4)ccc3C2=O)cc1OC | 99.9%
Cc1c(C(N)=O)sc2nc(SCC(=O)Nc3ccc(Cl)cc3)n(-c3ccccc3)c(=O)c12 | 171%
O=C(Cn1c2ccccc2c2ccncc21)N/N=C\c1ccc2ccccc2c1 | 40.5%
CCOCCOCCOCCOCCOCCOCCOCCOCCOCCO (tested in a mixture with another compound) | -54.9% (active)
Cc1ccc(-c2nc(C(Cl)Cl)n3nc(-c4ccccc4)cc3n2)cc1 | 61.3%
O=c1oc2c(cc1-c1ccccc1)c[n+]([O-])c1ccccc21 | 97.7%
O=S(=O)(Nc1ccc(Cl)c(F)c1)c1ccc(-c2cnc(C3CC3)o2)cc1 | 0.942% (active)
COc1ccc(C(=O)/C=C/c2cc(-c3cc(OC)c(OC)c(OC)c3)n[nH]2)cc1OC | 3.15% (active)
O=C(Nc1ccc(Cl)cc1F)c1cc(F)ccc1O | -43.8% (active)
Cc1cc(C(=O)Nc2cc(Nc3ncccc3-c3ncnc4nc[nH]c34)ccc2F)cc(C(C)(C)C#N)c1 | 26.4%
COc1cc(-c2cc(C(=O)N3CCN(C(=O)c4ccccc4NCc4cccs4)CC3)nc3cc(-c4ccccc4)nn23)cc(OC)c1OC | 82.7%
CC(Br)C(Br)c1cc2c(cc1Br)OCO2 (configuration not stated) | 97%
CN1CCN(c2cc3c(cc2F)c(=O)c(C(=O)O)cn3-c2ccc(F)cc2)CC1 | 99.3%
CCCCCCNC(=O)c1cc(NCc2cc(O)ccc2O)ccc1O | -6.21% (active)
COc1cc(OC)c2c(=O)c(O)c(-c3ccccc3)oc2c1 | 53.4%
O=C(O)/C(Br)=C/c1c[nH]c2ccc(Br)cc12 | 96.9%
CC[C@]1(O)C[C@H]2CN(CCc3c([nH]c4ccccc34)C(C(=O)OC)(c3cc4c(cc3OC)N(C)[C@H]3[C@@](O)(C(=O)OC)[C@H](OC(C)=O)[C@]5(CC)[C@@H]6C[C@@H]6CN6CC[C@]43[C@@H]65)C2)C1 (some centres not stated) | -30.9% (active)
Cc1ccc2c(C(C[N+](=O)[O-])c3ccco3)c(-c3ccccc3)[nH]c2c1 (configuration not stated) | -5.69% (active)
CN(C)c1ccc(/C=N/NC(=O)CSc2nc3sc4c(c3c(=O)n2-c2ccccc2)CCCCC4)cc1 | 86.8%

SMILES | growth
C=CC(=O)Nc1cccc(Nc2nc(Nc3ccc(OCCOC(F)F)cc3)ncc2F)c1 | 19.8%
O=S(=O)(NCCCNc1nccc(-c2c(-c3ccc(F)c(O)c3)nc3sccn23)n1)c1ccc(Cl)cc1 | 83.1%
C=Cc1nn2c(CCC(=O)c3nc4ccccc4[nH]3)nnc2s1 | 104%
CNCCCNc1nc2ccccc2c2c(=O)c3cc(Cl)ccc3sc12 | -55.2% (active)
O=C1C[C@H](c2ccccc2)[C@H](c2ccccc2)C1 | 88.1%
O=C(Nc1c(Cl)cccc1Cl)Oc1cccc2cccnc12 | -5.41% [100 µM] (active)
N#Cc1c(-c2ccccc2)nc2c(c(-c3ccccc3)nn2-c2ccccc2)c1-c1ccc(N2CCOCC2)cc1 | 65.4%
COc1cc(-c2c3c(cn2CCN2CCCCC2)-c2oncc2CC3)cc(OC)c1OC | 109%
O=C1CC(c2ccc3c(c2)OCO3)c2ncn(-c3ccc(Cl)cc3)c2N1 (configuration not stated) | -9.97% (active)
CC1(C)CC[C@]2(C(=O)N3CCOCC3)CC[C@]3(C)C(=CC[C@@H]4[C@@]5(C)C/C(=C/c6ccncc6)C(=O)C(C)(C)[C@@H]5CC[C@]43C)[C@@H]2C1 | -37.6% (active)
Cc1cc(OCCO)cc(C)c1Cl | 100%
CN1CCN(C(=O)c2c3c(n4ccccc24)C(=O)c2ncccc2C3=O)CC1 | 53.4%
O=[N+]([O-])c1cccc(/C=C/c2ccccn2)c1 | 120%
COc1ccc(-c2c(-c3cc(OC)c4c(c3)OCO4)noc2N)cc1 | -7.49% (active)
O=C1OCC2=C1C(c1cccc(C(F)(F)F)c1)c1cc3c(cc1N2CCO)OCO3 (configuration not stated) | -24.9% (active)
COc1cccc(C2C3=C(COC3=O)N(CCO)c3cc4c(cc32)OCCO4)c1 (configuration not stated) | -16.1% (active)
Fc1cc(Nc2ccc3c(OCCCN4CCOCC4)cccc3n2)ccc1Cl | 39.1%
COc1cc(/C=N/Nc2nc(-c3ccc(F)cc3)c(C#N)c(N3CCOCC3)n2)ccc1O | 72.5%
